Measurements published in PubChem BioAssay (Tox21).
Values joined by “and” are separate entries in the source; they are usually repeats but may differ in a detail not shown here. Identical values can stand only once. Inconclusive results are not listed. More than one record can exist for a structure, and the calls need not agree. Active and inactive are the calls of the source. Unless noted, calls follow the shape of the dose curve; as a rule, active = well fitted curve in the direction sought with a large enough effect in the repeat runs; inconclusive = weak or mixed curves; inactive = no such curve, though single readings can be large; an effect the other way counts as inactive or inconclusive.

Columns and labels:
[1] = qHTS assay for small molecule agonists of the p53 signaling pathway (AID 651631; calls by dose curve; also: nearly all actives have a fitted effect of over 15% in size; also: potency is read from the fitted curve at half-maximal effect)
Method in brief: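 p53RE-bla HCT-116 cells; compounds 16 h, 37 °C; LiveBLAzer B/G FRET substrate 2 h RT; fluorescence intensity read-out, qHTS format.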

[2] = qHTS assay for small molecules that induce genotoxicity in human embryonic kidney cells expressing luciferase-tagged ATAD5 (AID 651632); also: nearly all actives have a fitted effect of over 15% in size
Method in brief: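 HEK293T cells carrying luciferase-tagged ATAD5 were given compound or DMSO vehicle and incubated 16 hr at 37C, 5% CO2. Luciferase activity was read after 30 min at room temperature with Amplite; a rise signals genotoxic stress.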

[3] = qHTS assay for small molecule agonists of the p53 signaling pathway - cell viability (AID 651633; calls by dose curve; also: nearly all actives have a fitted effect of over 30% in size; also: potency is read from the fitted curve at half-maximal effect)
Method in brief: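 p53RE-bla cells, seeded at 4,000 per well and rested 5 h at 37 C/5% CO2, received compounds in DMSO for 16 h at 37 C. CellTiter-Glo was then added, and luminescence was read after 30 min at room temperature to gauge cytotoxicity.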

[4] = qHTS assay for small molecules that induce genotoxicity in human embryonic kidney cells expressing luciferase-tagged ATAD5 - cell viability (AID 651634; calls by dose curve; also: nearly all actives have a fitted effect of over 25% in size)
Method in brief: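 HEK293T cells carrying luciferase-tagged ATAD5, 2,000 cells/well, exposed to compound for 15.5 hr at 37C. Viability read as live-cell protease activity by CellTiter-Fluor fluorescence after 30 min at 37C.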

[5] = qHTS assay for small molecule disruptors of the mitochondrial membrane potential - cell viability (AID 720634; calls by dose curve; also: nearly all actives have a fitted effect of over 20% in size; also: potency is read from the fitted curve at half-maximal effect)
Method in brief: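 HepG2 cells, 2,000 per well, attached overnight, then treated 1 hr at 37 C, 5% CO2. Viability read as ATP by CellTiter-Glo luminescence after 30 min at room temperature. Read in the same wells as the m-MPI membrane-potential dye assay.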

[6] = qHTS assay for small molecule disruptors of the mitochondrial membrane potential (AID 720635); also: potency is read from the fitted curve at half-maximal effect
Method in brief: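 HepG2 cells (2,000/well) attached overnight at 37C, then took compound for 1 hr at 37C, 5% CO2. Mito-MPS dye was added for 30 min; fluorescence was read at 490/535 nm (monomers) and 540/590 nm (aggregates).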

[7] = qHTS assay to test for compound auto fluorescence at 535 nm (green) in HepG2 cells (AID 720675)
[8] = qHTS assay to test for compound auto fluorescence at 460 nm (blue) in HEK293 cells (AID 720678)
Method in brief: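 Cells were seeded and left to adhere for 4-5 hr at 37C. Compounds were then pin-transferred. After an overnight incubation at 37C under 5% CO2, intrinsic fluorescence at 405/460 nm was measured and referenced to triamterene.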

[9] = qHTS assay to test for compound auto fluorescence at 535 nm (green) in HEK293 cells (AID 720680)
[10] = qHTS assay to test for compound auto fluorescence at 460 nm (blue) in HEK293 cell free culture (AID 720681)
Method in brief: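 Test compounds were pinned into cell-free culture medium (DMEM with 10% FBS) and fluorescence was read directly at Ex/Em 405/460 nm. Signals were expressed as fluorescence equivalents of triamterene, with DMSO vehicle as control.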

[11] = qHTS assay to test for compound auto fluorescence at 535 nm (green) in HEK293 cell free culture (AID 720682)
Method in brief: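 Cell-free medium (DMEM, 10% FBS) receives compound or DMSO by pintool. Plate read directly at Ex 485/Em 535 nm. Signal converted to fluorescein equivalency.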

[12] = qHTS assay to test for compound auto fluorescence at 590 nm (red) in HEK293 cell free culture (AID 720683)
Method in brief: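 Tox21 10K library compounds were pinned into cell-free DMEM with 10% FBS and fluorescence was read at excitation 540 nm. Activity is expressed as Rose Bengal sodium equivalency.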

[13] = qHTS assay to test for compound auto fluorescence at 590 nm (red) in HepG2 cell free culture (AID 720684)
Method in brief: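 Red fluorescence (540 nm excitation, 590 nm emission) was measured after compound transfer into cell-free MEM supplemented with 10% FBS. Values are equivalencies against Rose Bengal sodium.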

[14] = qHTS assay to test for compound auto fluorescence at 460 nm (blue) in HepG2 cell free culture (AID 720685)
Method in brief: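 Compound (23 nL) or DMSO pinned into cell-free MEM with 10% FBS; blue fluorescence read at 405/460 nm excitation/emission, expressed as auto-fluorescence equivalency to triamterene.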

[15] = qHTS assay to test for compound auto fluorescence at 535 nm (green) in HepG2 cell free culture (AID 720686)
[16] = qHTS assay to test for compound auto fluorescence at 460 nm (blue) in HepG2 cells (AID 720687)
Method in brief: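 Cells (2,000/well in MEM with 10% FBS) attached overnight at 37 C, then were exposed to compound or DMSO for 1 hr at 37 C, 5% CO2. Fluorescence read at Ex/Em 405/460 nm, expressed as triamterene-equivalent signal.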

[17] = molecular target: Glucocorticoid receptor (Homo sapiens) (UniProt P04150); assay: qHTS assay to identify small molecule agonists of the glucocorticoid receptor (GR) signaling pathway (AID 720691; active = well fitted activation curve with a large enough effect in the signal ratio in the repeat runs, not every such curve was filed as active; the % refers to the signal ratio)
Sequence of Glucocorticoid receptor (Homo sapiens) (P04150 whole entry, looked up): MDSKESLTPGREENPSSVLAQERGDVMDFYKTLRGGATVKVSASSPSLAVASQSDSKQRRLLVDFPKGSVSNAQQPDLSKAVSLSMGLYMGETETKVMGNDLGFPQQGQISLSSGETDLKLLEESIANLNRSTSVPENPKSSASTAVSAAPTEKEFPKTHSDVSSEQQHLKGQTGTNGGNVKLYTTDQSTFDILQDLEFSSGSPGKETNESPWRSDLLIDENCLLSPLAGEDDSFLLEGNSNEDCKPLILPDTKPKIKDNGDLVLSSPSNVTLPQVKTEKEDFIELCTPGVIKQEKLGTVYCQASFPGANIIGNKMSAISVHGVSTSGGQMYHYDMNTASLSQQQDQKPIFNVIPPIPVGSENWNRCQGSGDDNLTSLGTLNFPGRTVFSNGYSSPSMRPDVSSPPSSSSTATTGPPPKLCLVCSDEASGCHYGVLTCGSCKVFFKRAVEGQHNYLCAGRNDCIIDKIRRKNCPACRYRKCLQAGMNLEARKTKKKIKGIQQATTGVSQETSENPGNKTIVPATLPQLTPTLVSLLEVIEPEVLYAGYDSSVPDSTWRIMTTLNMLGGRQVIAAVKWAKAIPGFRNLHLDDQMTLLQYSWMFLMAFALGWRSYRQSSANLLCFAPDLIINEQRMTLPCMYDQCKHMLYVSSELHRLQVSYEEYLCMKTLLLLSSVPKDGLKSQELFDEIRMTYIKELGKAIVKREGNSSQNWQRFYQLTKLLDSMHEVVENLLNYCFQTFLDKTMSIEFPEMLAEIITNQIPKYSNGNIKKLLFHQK
Method in brief: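 GR-bla HeLa cells carrying a GRE-driven beta-lactamase reporter, exposed to compounds for 18 h at 37 C. Reporter activation read as fluorescence after 2 h with LiveBLAzer B/G FRET substrate at room temperature.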

[18] = molecular target: Glucocorticoid receptor (Homo sapiens) (UniProt P04150); assay: qHTS assay to identify small molecule antagonists of the glucocorticoid receptor (GR) signaling pathway (AID 720692; active = well fitted inhibition curve with a large enough effect in the signal ratio in the repeat runs, not every such curve was filed as active; the % refers to the signal ratio; also: potency is read from the fitted curve at half-maximal effect)
Method in brief: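 GR-bla HeLa cells carrying a GRE-driven beta-lactamase reporter received compound after 4 h plating, then dexamethasone (5 nM final). After 18 h at 37C, the FRET substrate was loaded for 2 h at room temperature and fluorescence read.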

[19] = qHTS assay to test for compound auto fluorescence at 590 nm (red) in HepG2 cells (AID 720674)
Method in brief: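 Intrinsic compound fluorescence in the red window (Ex/Em 540/590 nm) is measured in attached HepG2 cells exposed for 1 hr, DMSO vehicle as baseline, benchmarked to Rose Bengal sodium.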

[20] = qHTS assay to test for compound auto fluorescence at 590 nm (red) in HEK293 cells (AID 720679)
Method in brief: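 Each well held 2,000 HEK293 cells in medium containing 10% dialyzed FBS. Following 4-5 hr attachment at 37C, 23 nL test compound or DMSO was added; plates sat overnight, and red fluorescence (540/590nm) was recorded.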

Measured: Potency

CNC(=O)Oc1cccc2c1OC(C)(C)O2
not listed: [18] | [19] | [20]
inactive: all other assays above

Nn1cnnc1
not listed: [19] | [20]
inactive: all other assays above

C=CC(=O)OCCO
not listed: [16] | [18] | [20]
inactive: all other assays above

CCOP(=S)(OCC)O/N=C(\C#N)c1ccccc1
inactive and 54.5 µM (active): [5]
not listed: [9]
inactive: all other assays above

CCCCCCCCOC(=O)c1ccccc1C(=O)OCCCCCCCC
not listed: [16] | [17] | [18] | [19]
inactive: all other assays above

Clc1nc(Cl)nc(Cl)n1
not listed: [19]
inactive: all other assays above

COc1ccc(C(CN(C)C)C2(O)CCCCC2)cc1 (stereo unspecified)
not listed: [16] | [17] | [18]
inactive: all other assays above

CCCCOCCOP(=O)(OCCOCCCC)OCCOCCCC
27.3 µM (active) and inactive: [6]
54.5 µM (active) and inactive: [3] | [5]
not listed: [19] | [20]
inactive: all other assays above

Cc1cc(Cl)ccc1OCCCC(=O)O
not listed: [5] | [6] | [9] | [19]
inactive: all other assays above

CC(C)(OOC(C)(C)c1ccccc1)c1ccccc1
active: [6] 60.3 µM
not listed: [9] | [19] | [20]
inactive: all other assays above

CCC(C)c1cc([N+](=O)[O-])cc([N+](=O)[O-])c1O (stereo unspecified)
inactive and 1.22 µM (active): [5]
inactive and 864 nM (active): [1]
inactive and 344 nM (active): [6]
not listed: [4] | [8] | [20]
inactive: all other assays above

Nc1ccc(-c2ccccc2)cc1
not listed: [5] | [6] | [9] | [17] | [18]
inactive: all other assays above

c1ccc(NNc2ccccc2)cc1
not listed: [5] | [8] | [9] | [16]
inactive: all other assays above

CCOC(=S)S
not listed: [2] | [16] | [17] | [18]
inactive: all other assays above

O=P(O)(O)CCCl
not listed: [9] | [17] | [18] | [19] | [20]
inactive: all other assays above

C[C@]12CCC(=O)C(O)=C1CC[C@@H]1[C@@H]2CC[C@]2(C)C(=O)CC[C@@H]12
not listed: [8] | [19]
inactive: all other assays above

CCN(CC)N=O
not listed: [2] | [8] | [17] | [18]
inactive: all other assays above

Oc1cc(Cl)ccc1Oc1ccc(Cl)cc1Cl
active: [3] 3.95 µM | [5] 11.1 µM | [6] 4.22 µM and 352 nM
not listed: [4] | [8] | [16] | [18] | [20]
inactive: all other assays above

Cc1ccc(OP(=O)(Oc2ccc(C)cc2)Oc2ccc(C)cc2)cc1
active: [6] 24.3 µM
not listed: [5] | [19] | [20]
inactive: all other assays above

O=C(Nc1ccc(Br)cc1)c1cc(Br)cc(Br)c1O
active: [1] 8.41 µM and 1.53 µM and 12.2 µM | [3] 944 nM and 1.08 µM and 2.17 µM | [6] 1.88 µM and 543 nM and 545 nM
not listed: [4] | [9] | [18]
inactive: all other assays above

CCCCC(CC)COC(=O)c1ccc(C(=O)OCC(CC)CCCC)c(C(=O)OCC(CC)CCCC)c1 (stereo unspecified)
not listed: [5] | [6] | [8] | [19]
inactive: all other assays above

O=P(Oc1ccccc1)(Oc1ccccc1)Oc1ccccc1
active: [5] 13.6 µM | [6] 242 nM and 1.22 µM
not listed: [8] | [19]
inactive: all other assays above

CC(C)C(=O)OCC(C)(C)C(OC(=O)C(C)C)C(C)C (stereo unspecified)
30.9 µM (active) and inactive: [3]
not listed: [6] | [8]
inactive: all other assays above

CCOC(=O)C(C)OC(=O)c1cc(Oc2ccc(C(F)(F)F)cc2Cl)ccc1[N+](=O)[O-] (stereo unspecified)
active: [6] 21.6 µM and 61.1 µM
not listed: [5] | [8] | [20]
inactive: all other assays above

COc1ccc(C=O)cc1
not listed: [6] | [8] | [16]
inactive: all other assays above

O=[N+]([O-])c1c(Cl)c(Cl)c(Cl)c(Cl)c1Cl
active: [18] 30.9 µM
not listed: [6] | [16] | [19] | [20]
inactive: all other assays above

COP(=O)(OC)OC
not listed: [8] | [9] | [16] | [19]
inactive: all other assays above

N[C@@H](Cc1ccc(N(CCCl)CCCl)cc1)C(=O)O
active: [1] 13.3 µM and 26.2 µM
not listed: [6] | [16]
inactive: all other assays above

CC1(C)C(C=C(Cl)Cl)C1C(=O)OC(C#N)c1cccc(Oc2ccccc2)c1 (stereo unspecified)
not listed: [5] | [6] | [8] | [18]
inactive: all other assays above

C#C[C@]1(O)CC[C@H]2[C@@H]3CCC4=CC(=O)CC[C@]4(C)[C@H]3CC[C@@]21C
active: [18] 1.69 µM
not listed: [6] | [16] | [19]
inactive: all other assays above

OCC(O)CO
inactive: [1] | [2] | [3] | [4] | [5] | [6] | [17] | [18]

CCC(CC)Nc1c([N+](=O)[O-])cc(C)c(C)c1[N+](=O)[O-]
active: [6] 49.2 µM
not listed: [5] | [19]
inactive: all other assays above
